Source: PubChem
hgDAF12 agonist: hgDAF-12 agonism, primary luciferase screen | activation, % at 6.8 µM | AID 687014 | HEK293 GAL4-hgDAF12 UAS-luciferase reporter, agonist luminescence; normalized to butyrate control | 370,000 tested, 1.8% active;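 active = activation above a cutoff set at the mean of all screened compounds plus 3 SD, cut at about 10% in these data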;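 also: 0% = DMSO wells and 100% = sodium butyrate wells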
hcDAF12 agonist: activates DAF-12 receptor from parasite H. contortus | HEK293 hcDAF-12 lit1-tk-luc reporter, luminescence; 0% DMSO, 100% Δ7-dafachronic acid | activation, % at 6.8 µM | 370,000 tested, 1.4% active;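 active = activation above the mean of all tested compounds plus 3 SD, cut at about 5.5% in these data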;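 also: 100% = response to 3 µM Δ7-dafachronic acid high control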
DAX1 inh-1: NR0B1 (DAX1) inhibition. P51843. 340,000 tested, 0.99% active. HEK293 Gal4-DAX1 luciferase reporter, luminescence. inhibition, % at 6.75 µM;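 active = inhibition above the mean over all tested compounds plus 3 SD, cut at about 4.2% in these data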;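 also: 0% = DAX1-transfected cells with DMSO and 100% = empty-vector control cells with DMSO; inhibition shows as a rise in luminescence from relieved DAX1 repression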
Target sequence (P51843 207-470 limits assumed): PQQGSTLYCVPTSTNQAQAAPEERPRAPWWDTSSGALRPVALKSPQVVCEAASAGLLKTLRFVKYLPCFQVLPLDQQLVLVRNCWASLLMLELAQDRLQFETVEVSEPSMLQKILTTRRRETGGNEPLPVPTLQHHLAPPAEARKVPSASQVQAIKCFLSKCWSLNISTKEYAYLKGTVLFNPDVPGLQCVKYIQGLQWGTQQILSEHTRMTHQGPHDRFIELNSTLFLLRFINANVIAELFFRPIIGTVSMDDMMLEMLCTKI
DAX1 inh-2: inhibitors of DAX1 repression of SF-1 activated StAR promoter; HEK293T StAR-luciferase reporter, SF-1/DAX-1 repression relief; inhibition, % at 6.8 µM; 370,000 tested, 1.1% active;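 active = inhibition above the mean over all tested compounds plus 3 SD, cut at about 3.6% in these data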;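 also: 0% = DAX-1 cells with DMSO and 100% = cells lacking DAX-1 with DMSO; higher inhibition means more luminescence from relief of DAX-1 repression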
Wee1 degr inh: inhibitors of human Wee1 degradation | reporter increase, % at 5 µM | P30291 | 220,000 tested, 1.2% active | HeLa Luc-Wee1K328M stability, luciferase luminescence; 100% = proteasome inhibitor MG132 effect;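 active = activation above the mean of all tested compounds plus 3 SD, set per screening run, cut at about 8.8% in these data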;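 also: cells exposed to compound for 20 h before luminescence read; 0% = DMSO alone and 100% = MG132 at 30 µM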
ssDAF-12 act: activators of S. stercoralis DAF-12 nuclear receptor | HEK293 ssDAF-12/GRIP1 lit1-tk-luc reporter, luminescence; % of 3 µM dafachronic acid response | 370,000 tested, 1% active | activation, % at 6.8 µM;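 active = activation above the mean over all tested compounds plus 3 SD, cut at about 0.9% in these data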;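 also: 0% = DMSO-only wells and 100% = 3 µM delta7-dafachronic acid wells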
hgDAF12 ag: confirmation of H. glycines DAF-12 agonists; shares compounds with hgDAF12 agonist; HEK293 GAL4-hgDAF12 luciferase reporter, agonist mode; percent of butyrate response; activation, % at 6.8 µM; 3,300 tested, 80% active;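 active = mean activation over triplicate wells above the hit cutoff derived from the earlier primary screen, cut at about 11% in these data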;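 also: 0% = DMSO low control and 100% = 2 mM sodium butyrate high control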
LXR ag 2: LXR-beta agonism as DAF-12 counter-screen; shares compounds with hgDAF12 agonist; HEK293 Gal4-LXR luciferase reporter, 24 h; activation, % at 6.8 µM; 3,300 tested, under 10 active; AID 743051;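 active = mean activation of the triplicate above a set limit carried over from the primary screen, none filed active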
The depositor's hits bear a star; / = not tested or not shown. In the library only some 4.6% were active in any assay of this set; here they are far more common.

SMILES	hgDAF12 agonist	hcDAF12 agonist	DAX1 inh-1	DAX1 inh-2	Wee1 degr inh	ssDAF-12 act	hgDAF12 ag	LXR ag 2
NC(Cc1ccc(Cl)cc1)c1csc(Nc2ccc(-c3ccccc3)nn2)n1 (centres undefined)	5.2	0.1	/	-1.4	/	-1.4	/	/
Cc1cc(=O)[nH]c(-c2ccccc2OC(F)(F)F)n1	-1.1	-1.9	1.0	0.2	0.3	-1.7	/	/
O=C(N/N=C/c1cccnc1)c1ccccc1OCc1cccc(Br)c1	-0.5	-0.3	-0.6	-0.7	-2.2	-1.6	/	/
COc1ccc(-c2cc(-c3c(O)c(OC)c4occc4c3OC)[nH]n2)cc1	0.4	1.1	-0.7	0.2	-1.8	-1.4	/	/
O=C(Nc1ccc(CN2CCS(=O)(=O)CC2)cc1)c1ccc(C(F)(F)F)cc1	-5.4	-4.6	-5.6	-1.1	-1.6	-3.2	/	/
CC(C)CN1C=C2C(=O)C(C)(OC(=O)C3CCCC3)C(=O)C=C2C=C1c1ccsc1 (centres undefined)	0.0	0.6	-0.1	-0.5	/	-0.8	/	/
CC(=O)Nc1ccc(NC(=O)c2ccccc2F)cc1	2.4	-0.3	3.3	1.2	-2.4	-0.2	/	/
Cc1cc2nc(-c3ccc[nH]c3=O)n(Cc3cccc(F)c3)c2cc1C	-2.0	-0.5	-1.3	0.2	/	-1.0	/	/
O=C1c2ccccc2C(c2nnnn2-c2ccc3c(c2)OCCO3)N1Cc1cccc(F)c1 (centres undefined)	-0.4	3.6	/	0.5	/	-1.2	/	/
CCNC(=O)C1(C)CCCN(C(=O)c2ccc(F)c(C)c2)C1 (centres undefined)	-2.5	-1.6	/	1.7	/	-0.9	/	/
O=C(ONC(=O)C1C2C=CC(C2)C1C(=O)NOC(=O)c1ccccc1)c1ccccc1 (centres undefined)	-3.0	-1.4	-2.3	-2.5	/	-1.6	/	/
COc1ccc2oc(-c3ccco3)cc(=O)c2c1	18.7*	3.4	0.5	4.5*	6.5	0.1	14.4*	0.8
Cc1ccc2nc(NC(=O)C3CC3C)sc2c1 (centres undefined)	14.2*	4.6	0.8	0.6	/	0.3	11.9*	0.6
COc1ccc(-n2ncc3c(N4CCC(C(N)=O)CC4)ncnc32)cc1	14.1*	4.6	3.0	3.0	1.7	-0.1	14.7*	0.6
C[C@H](CO)N1C[C@H](C)[C@@H](CN(C)Cc2ccccn2)Oc2ncc(-c3ccccc3)cc2C1=O	2.6	-0.2	2.4	1.2	/	-1.4	/	/
COc1cc(/C=N/NC(=O)CCc2ccccc2)ccc1O	-1.4	-1.0	-1.2	-0.4	-1.1	-0.4	/	/
CCn1ncc(C(=O)Nc2cccc(Cl)c2)c1C	18.1*	5.3	2.9	2.8	1.9	0.9*	11.8*	0.4
CCN(CC(=O)Nc1ccc(NC(C)=O)cc1)C(=O)CCCc1c[nH]c2ccccc12	-2.3	-0.5	-0.2	0.5	/	0.0	/	/
Cc1ccc(C(=O)NCCc2c[nH]c3ccccc23)c(C)c1	14.7*	4.6	1.6	1.1	/	0.2	12.4*	0.5
Cc1ccc(NC(=O)Cn2c(=O)n(Cc3ccco3)c(=O)c3ccccc32)c(C)c1	-1.0	0.7	-0.7	0.2	3.7	-0.9	/	/
Cc1ccnc(NC(=S)N2CC3CN(c4cccc(C(F)(F)F)c4)CC3C2)c1 (centres undefined)	1.2	-1.6	/	/	/	-2.0	/	/
CC(=O)c1cccc(NC(=O)c2ccc3ccccc3c2)c1	19.2*	3.9	2.2	3.2	/	0.8	17.0*	0.8
COc1ccccc1/C=N/Nc1nccnc1Cl	13.8*	5.8*	1.4	2.9	3.5	-0.4	10.5*	0.3
C/C(=C\C(=O)c1sccc1Cl)N(C)C	14.7*	3.3	0.9	2.8	3.6	0.2	2.8	0.1
Cc1ccc(-c2nnc(CCC(=O)NCC3C4CC5CC(C4)CC3C5)o2)s1 (centres undefined)	13.6*	4.6	2.8	2.3	2.9	-0.2	10.4	0.3
SMILES	hgDAF12 agonist	hcDAF12 agonist	DAX1 inh-1	DAX1 inh-2	Wee1 degr inh	ssDAF-12 act	hgDAF12 ag	LXR ag 2
COc1cccc(-c2nnc(-c3ccc(C)o3)o2)c1	14.1*	4.9	-0.1	4.1*	5.2	0.3	18.6*	0.9
O=C(COc1cc(Cl)c(Cl)cc1Cl)Nc1cccc(O)c1	16.7*	4.5	2.7	1.5	-2.7	0.4	17.5*	1.0
Oc1c(C=NCc2ccccc2)sc2ccccc12	15.4*	4.0	11.9*	1.1	1.2	-0.2	16.0*	0.3
Cc1ccc(/C=C/c2nnc(-c3cccs3)o2)cc1	15.5*	2.9	-0.3	4.4*	-0.7	-0.2	16.4*	0.8
Cc1ccc(OCc2ccc(Br)cc2)c([N+](=O)[O-])n1	18.4*	4.0	/	4.0*	5.1	0.6	14.3*	0.8
COc1ccc(NC(=S)Nc2ncccc2C)cc1OC	20.8*	3.1	1.8	2.5	-3.0	-0.5	5.5	0.1
CCCCN(C(=O)c1ccc(N(C)S(=O)(=O)c2ccc(C)cc2)cc1)c1c(N)n(CCC)c(=O)[nH]c1=O	-0.2	0.0	0.8	0.9	/	-1.0	/	/
COc1ccc(/C(C)=N\NC(=O)c2ccco2)cc1	23.6*	3.4	/	3.5	/	-0.6	9.6	0.3
CC(/C=C/c1ccccc1F)=N\NC(=O)c1ccccc1	14.5*	2.2	2.8	2.7	3.6	-0.5	10.4	0.3
Cc1ccc2nc(NC(=O)CCn3cccc3)sc2c1	14.8*	2.1	1.9	2.7	6.0	-1.7	8.8	0.2
O=C(Nc1ccc(N2CCCCC2)cc1)C(Cl)c1ccccc1 (centres undefined)	19.2*	5.4	2.7	0.7	8.0	0.5	8.5	0.4
Cc1ccc(-n2c(C)nn(CCOc3ccccc3)c2=O)cc1	13.3*	1.8	1.4	3.1	-0.6	-0.7	8.7	0.3
C/C(=C\c1ccccc1)C(=O)Nc1nccs1	15.6*	3.9	2.5	1.2	-1.4	0.8	12.4*	0.5
COc1cc(C)ccc1OCc1cc(C(=O)N(Cc2nccn2C)C(C)C)no1	17.9*	4.6	0.9	3.7*	/	-0.2	12.6*	0.6
COc1ccc2c(c1OC)OCC2C (centres undefined)	-1.9	-1.8	0.4	-0.3	/	-0.8	/	/
Cc1ccc(C2=NNC3(CCOC(C)(C)C3)S2)cc1 (centres undefined)	16.9*	10.7*	2.2	4.0*	-3.4	1.0*	5.6	0.4
CC(C)C(NC(=O)c1ccccc1)c1nnc(SCC(=O)NC2CCCC2)n1C (centres undefined)	-1.8	-1.1	-1.1	0.2	/	-1.0	/	/
COCCC1CCCCN1C(=O)c1ccc2nc(Cc3ccccc3F)oc2c1 (centres undefined)	13.6*	5.6*	1.3	3.9*	/	0.3	12.4*	0.7
